Screens as filed in PubChem BioAssay.
The list is not random: actives were taken first. Their share in the collection is about 5.7%.
A549 tox-1 = kills or reduces viability of A549 cells in Nrf2 counter-screen | A549 ARE-Fluc cells, CellTiter-Fluor viability, 18-24 h | Potency, µM (series often up to 46 µM), for the others: at the highest dose activity change, negative = cytotoxicity, usual class: inhibitors | actives 0.16% (n = 390,000) | AID 504648; also: potency is read from the fitted curve at half-maximal effect
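Cytotoxicity counterscreen: CellTiter-Fluor fluorescence was measured in A549 ARE_Fluc cells after 18-24 h of compound exposure in a concentration series. The subsequent BugLite luminescent read reports ARE-luciferase activity.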
KB-3-1 tox = kills parental KB-3-1 adenocarcinoma cells; KB-3-1 viability, CellTiter-Glo ATP luminescence, 72 h; actives 1.4% (n = 400,000); Potency, µM (titrated, usually from 46.1 µM), usual class: cytotoxic; also: potency is read from the fitted curve at half-maximal effect; nearly all actives have a fitted effect of over 60% in size
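Viability of parental KB-3-1 cells, measured by CellTiter-Glo luminescence, followed a 72 h incubation at 37 °C with pinned compounds in phenol-red-free DMEM containing 10% FBS.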
PI4K2A block = blocks human PI4K2A kinase activity; AID 1346378; actives 0.13% (n = 420,000); Q9BTU6; activity change, negative = inhibition, % at 76.9 µM; purified PI4K2A, ADP-Glo luminescence, 1 h; stronger effect = lower value; in the data active = activity change below about -50%; inconclusive = mostly about -30% to -49%;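 also: -100% = wells without enzyme as full effect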
Target sequence (Q9BTU6 whole entry, looked up): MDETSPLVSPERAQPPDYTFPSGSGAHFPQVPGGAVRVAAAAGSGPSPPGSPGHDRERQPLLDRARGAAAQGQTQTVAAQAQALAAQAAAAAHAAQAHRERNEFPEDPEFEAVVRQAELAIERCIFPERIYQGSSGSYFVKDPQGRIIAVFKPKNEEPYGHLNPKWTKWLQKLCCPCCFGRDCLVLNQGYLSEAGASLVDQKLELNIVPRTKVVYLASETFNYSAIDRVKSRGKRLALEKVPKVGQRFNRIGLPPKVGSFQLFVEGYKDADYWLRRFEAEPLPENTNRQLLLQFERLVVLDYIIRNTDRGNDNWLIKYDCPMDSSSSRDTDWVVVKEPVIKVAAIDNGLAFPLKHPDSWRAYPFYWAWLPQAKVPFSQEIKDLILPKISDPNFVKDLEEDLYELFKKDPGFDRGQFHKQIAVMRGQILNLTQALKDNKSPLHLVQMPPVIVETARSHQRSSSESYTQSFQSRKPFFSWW
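ADP-Glo luminescence measured ADP generated by PI4K2A enzyme (4 ug/mL before mixing) with 1.2 mM PI substrate (pre-mix) and 300 microM ATP (pre-mix). Tris pH7.5 buffer with MgCl2, Triton X-100; 1 h reaction at ambient temperature.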
Giardia kill = kills Giardia lamblia; AID 540267; Giardia lamblia trophozoite viability; actives 0.15% (n = 340,000); activity change, % at 7.66 µM, hits read low; in the data active = activity change below about -80%; inconclusive = between about -30% and that limit;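 also: parasites exposed to compound for two days anaerobically before the ATP read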
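Giardia trophozoites, 100 cells per well, were exposed to compounds for 48 hrs at 37 deg C under anaerobic conditions; viability was then read as ATP content by bioluminescence after 15-30 min at room temperature.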
Nrf2 inh = Nrf2 pathway inhibition; A549 ARE-Fluc reporter, luciferase luminescence, 18-24 h; Potency, µM (titrated, usually from 46 µM), for the others: at the highest dose activity change, negative = inhibition, actives largely listed as inhibitors; actives 2.1% (n = 360,000); AID 504444; also: potency is read from the fitted curve at half-maximal effect; nearly all actives have a fitted effect of over 60% in size
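Cells were seeded and rested 2 h, then exposed to compounds for 18-24 h. CellTiter-Fluor was read first as a viability measure. BugLite was added 15 min before the final luminescent read of ARE-luciferase activity in A549 cells.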
KB-V1 MDR tox = kills drug-selected multidrug resistant KB-V1 cells. KB-V1 MDR cells viability, CellTiter-Glo, 72 h. Potency, µM (highest dose often 46.1 µM), most hits filed as cytotoxic. actives 3.4% (n = 400,000); also: potency is read from the fitted curve at half-maximal effect; nearly all actives have a fitted effect of over 60% in size
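Luminescent ATP read-out (CellTiter-Glo, 10 min) measures survival of drug-selected KB-V1 MDR cells after 72 h, 37 degrees C compound exposure. Medium: phenol-red-free DMEM, 10% FBS. Values from fitted concentration-response curves.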
FLuc counter 3 = firefly luciferase inhibition, Nrf2 hit validation; shares compounds with Nrf2 inh; purified firefly luciferase, luminescence inhibition; Potency, µM (highest dose often 57.5 µM), without a hit: top-dose activity change, negative = inhibition, usual class: inhibitors; actives 4% (n = 1,400); also: potency is read from the fitted curve at half-maximal effect; nearly all actives have a fitted effect of over 65% in size
A549 tox-2 = toxic to A549 ARE-Fluc cells in Nrf2 counterscreen; shares compounds with Nrf2 inh; A549 ARE-Fluc cells, cytotoxicity counterscreen; Potency, µM (highest dose often 46.1 µM), for the others: at the highest dose activity change, negative = cytotoxicity, most hits filed as inhibitors; actives 2% (n = 1,400);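 also: potency is read from the fitted curve at half-maximal effect; cells exposed to compounds for 18 to 24 hours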
Nrf2 ARE inh = Nrf2 inhibition confirmed, A549 ARE-luciferase; shares compounds with Nrf2 inh; A549 ARE-firefly luciferase reporter, luminescence; Potency, µM (doses to about 46.1 µM), for inactives: at the highest dose activity change, negative = inhibition, actives largely listed as inhibitors; actives 74% (n = 1,400); also: potency is read from the fitted curve at half-maximal effect; nearly all actives have a fitted effect of over 65% in size
An asterisk follows results filed as active. Unless noted, calls follow the shape of the dose curve; as a rule, active = well fitted curve in the direction sought with a large enough effect; inconclusive = small, poorly fitted or top-dose-only effect, or another doubt; inactive = no such curve, though single readings can be large; an effect the other way counts as inactive or inconclusive. Unless noted, % is scaled to controls: 0 for no effect and ±100 for the full control effect.

Screening Cc1cc(C)c(S(=O)(=O)n2ccc3ccccc32)c(C)c1 returned A549 tox-1 6.4%, KB-3-1 tox 23.1µM*, PI4K2A block 2.7, Giardia kill 8.3, Nrf2 inh -2.8% and KB-V1 MDR tox inconclusive.
`CN(CCOc1ccc(Cl)cc1)C(=O)c1cccc(S(=O)(=O)N2CCN(c3ccccc3)CC2)c1` gave A549 tox-1 inconclusive, KB-3-1 tox inconclusive, PI4K2A block 6.1, Giardia kill -16.3, Nrf2 inh 5.8µM*, KB-V1 MDR tox inconclusive, FLuc counter 3 -0.3%, A549 tox-2 -13.5% and Nrf2 ARE inh 23.1µM*.
Screening Cc1nc2ccc(NS(=O)(=O)c3ccc4c(c3)OCCO4)cc2s1 returned A549 tox-1 -25.2%, KB-3-1 tox inactive, PI4K2A block -7.4, Giardia kill 10.5, Nrf2 inh 2.91µM*, KB-V1 MDR tox inactive, FLuc counter 3 -1.6%, A549 tox-2 -1.2% and Nrf2 ARE inh 6.51µM*.
Cc1cc(C(=O)CN2C(=O)c3ccccc3S2(=O)=O)c(C)n1CC1CCCO1 (centres undefined) was read as A549 tox-1 3.0%, KB-3-1 tox inactive, PI4K2A block -1.3, Giardia kill inconclusive, Nrf2 inh 0.92µM*, KB-V1 MDR tox inactive, FLuc counter 3 1.35µM*, A549 tox-2 -1.4% and Nrf2 ARE inh 1.16µM*.
`C=C(C)C1CC=C(C)/C(=N/NC(=O)COc2ccc(C)cc2)C1` (centres undefined) gave A549 tox-1 -0.1%, KB-3-1 tox inactive, PI4K2A block -1.1, Giardia kill 5.7, Nrf2 inh 13.0% and KB-V1 MDR tox inactive.
`COc1cccc(-c2cc(C(=O)Nc3cc(C)n(Cc4ccc(Cl)cc4)n3)no2)c1` gave A549 tox-1 inconclusive, KB-3-1 tox inactive, PI4K2A block 2.6, Giardia kill 1.1, Nrf2 inh inconclusive, KB-V1 MDR tox inconclusive, FLuc counter 3 -3.6%, A549 tox-2 -8.7% and Nrf2 ARE inh 7.31µM*.
For COc1ccc(NC(=S)N2CCC(Cc3ccccc3)CC2)cc1 the results were A549 tox-1 2.2%, KB-3-1 tox inactive, PI4K2A block 1.2, Giardia kill 10.2, Nrf2 inh -27.6% and KB-V1 MDR tox inactive.
For c1ccc(-c2noc(CC3CCCCC3)n2)cc1 the results were A549 tox-1 0.4%, KB-3-1 tox inactive, PI4K2A block 4.8, Giardia kill -1.4, Nrf2 inh inconclusive and KB-V1 MDR tox inconclusive.
`Oc1ccc(CN2CCN(c3ccccc3)CC2)c2cccnc12` gave A549 tox-1 -17.4%, KB-3-1 tox inconclusive, PI4K2A block 17.1, Giardia kill 4.5, Nrf2 inh inconclusive and KB-V1 MDR tox inactive.
C=CCc1cc(C)ccc1OCC(O)CN1CCN(c2ccccc2)CC1 (centres undefined) was read as A549 tox-1 -4.4%, KB-3-1 tox inactive, PI4K2A block -1.6, Giardia kill 10.0, Nrf2 inh inconclusive and KB-V1 MDR tox inactive.
